Screens: PubChem BioAssay, The Scripps Research Institute Molecular Screening Center
Compounds with a hit are over-represented: about 2.5% of the library has one in this group of screens.
ASK1 inh: inhibitors of human ASK1 kinase; AlphaScreen MKK6 phosphorylation by ASK1, luminescence; 0.99% of 22,000 active; inhibition, % at 7.44 µM; Q99683; in the data active = inhibition above about 35%;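 note: 0% = median of compound wells and 100% = no enzyme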
ULK1 inh: inhibitors of human ULK1 kinase. O75385. AlphaScreen Atg13 phosphorylation by ULK1, luminescence. inhibition, % at 5.96 µM. 1.9% of 30,000 active. AID 1259251; in the data active = inhibition above about 43%;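 note: 0% = median of compound wells and 100% = no enzyme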
TruHits interf: counter-screen for ASK1 inhibitors: AlphaScreen optical interference; 20% of 220 active; IC50, µM; AlphaScreen TruHits beads, signal interference counterscreen; shares compounds with ASK1 inh;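 active = IC50 of 10 µM or lower in the counterscreen; inactive = IC50 above 10 µM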;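 note: loss of AlphaScreen light from TruHits beads alone with no ASK1 enzyme present; potency of signal reduction so a low IC50 flags an assay artifact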
* marks the source's active call; other numbers are inactive results; i = inactive; · = not tested or not shown.

SMILES	ASK1 inh	ULK1 inh	TruHits interf
O=C(Cc1cn(-c2ccc(N3CCN(Cc4ccc5c(c4)OCO5)CC3)nn2)c2ccccc12)Nc1ccc(N2CCOCC2)cc1	39*	21	>20
CC(C(=O)Nc1cnn(-c2cccc(C(=O)Nc3ccc(N4CCOCC4)cc3)c2)c1)c1ccccc1 (centres undefined)	-11	-12	·
O=C(NCCN1CCCCC1)c1cccc(CN(C(=O)c2nc3ccc(-c4cn[nH]c4)cc3s2)C2CC2)c1	-2	9	·
Cn1c([N+](=O)[O-])cnc1COC(N)=O	·	3	·
O=C(Cn1c(=O)sc2ccc(Cl)cc21)N1CCN(CCO)CC1	·	5	·
c1ccc(-n2cnc3c(Nc4ccc(N5CCOCC5)cc4)nc(Nc4cccnc4)nc32)cc1	40*	11	>16
COc1ccc(-c2ncn(-c3ccc(Nc4nccc(-c5cc(C#N)cc(N6CCNCC6)c5)n4)cc3)n2)cn1	45*	-387	>19
Cc1cc(NCCO)nc(N2CCOCC2)n1	0	-17	·
O=C(NCc1nc2ccccc2[nH]1)c1ccc2nc(Nc3ccc(C(F)(F)F)cc3)sc2c1	-5	2	·
O=C(NCc1ccccc1)c1ccccc1Nc1ccnc(Nc2ccc(N3CCOCC3)cc2)c1	13	2	·
Cn1cc(-c2nc(Nc3ccc(-n4cnc(N5CCOCC5)n4)cc3)ncc2Br)cn1	-57	61*	·
c1ccc(OCCNc2nc(Nc3ccc(-n4ccnc4)cc3)nc3c2ncn3C2CCCCC2)cc1	49*	14	>20
Cc1cc(NC2CCN(Cc3ccccc3)CC2)nc(Nc2ccc(N3CCOCC3)cc2)n1	40*	6	i
Cc1nn(C)c(C)c1-c1nc(N)c2ncn(-c3ccsc3)c2n1	6	23	·
c1cnc2ccc(Nc3nc(Nc4ccc(N5CCOCC5)cc4)c4[nH]cnc4n3)cc2c1	41*	-12	>20
COc1ccc(-c2nc(Nc3ccccc3)c3[nH]cnc3n2)cn1	1	-43	·
O=C1CCCN1CCCNc1nc(NCc2ccccc2)c2ncn(CCN3CCCC3=O)c2n1	-9	0	·
Cc1ncn(-c2ccc(Nc3ncc4cccc(-c5nccs5)c4n3)cc2)n1	11	50*	·
Cc1ncn(-c2ccc(Nc3ncc4cccc(-c5ccn(C)n5)c4n3)cc2)n1	-74	89*	·
CCCNc1nc(-c2cccc(C(C)=O)c2)nc2c1ncn2Cc1ccc(C(F)(F)F)cc1	-10	-7	·
COc1cccc(CN(CCCN(C)C)C(=O)Nc2ccc(-c3cn[nH]c3)cc2OC)c1	-8	-10	·
C[N+](C)(C)CC(=O)O	·	1	·
Cc1cc(Nc2ccc3c(c2)OCO3)nc(N2CCN(Cc3ccc4c(c3)OCO4)CC2)n1	37*	1	i
c1ccc2c(c1)CCN(c1nccc(Nc3ccc(N4CCOCC4)cc3)n1)C2	50*	7	i
c1ccc(Nc2nc(N3CCN(c4ccccn4)CC3)nc3c2ncn3C2CCCCC2)cc1	18	-3	·
SMILES	ASK1 inh	ULK1 inh	TruHits interf
c1ccc(N2CCN(c3nccc(NCc4cccnc4)n3)CC2)nc1	-7	2	·
CC(=O)Nc1ccc(Nc2cc(C)nc(Nc3ccc(C(F)(F)F)cc3)n2)cc1	28	-34	·
O=C(Nc1ccccc1)C1CCN(c2ccc(Nc3cnccn3)nn2)CC1	8	-4	·
Fc1cc(-c2ccnc(Nc3ccc(N4CCOCC4)cc3)n2)cc(N2CCN(C3CC3)CC2)c1	40*	56*	>19
O=C(Nc1ccc(N2CCOCC2)cc1)c1cccc(-c2csc3ccccc23)c1	23	5	·
O=C(O)c1ccccc1-c1c2cc(I)c(=O)c(I)c-2oc2c(I)c(O)c(I)cc12	·	26	·
Cc1cc(Nc2ccc(N3CCOCC3)cc2)nc(-c2c(C)noc2C)n1	14	11	·
CCCNc1nc(Nc2nc3ccccc3n2C)nc2c1ncn2C1CCCCC1	2	41	·
c1ccc(-n2cnc3c(Nc4ccc(N5CCOCC5)cc4)nc(Nc4ccc(-n5ccnc5)cc4)nc32)cc1	-5	17	·
COc1cc2nc(-c3csc4ccccc34)nc(Nc3ccc(N4CCOCC4)cc3)c2cc1OC	29	-28	·
CCS(=O)(=O)c1ccc(-c2ccnc(Nc3ccc(S(N)(=O)=O)cc3)n2)cc1	-24	15	·
CCOC(=O)c1cnn(-c2cccc(C)c2C)c1N	·	11	·
CN(C)c1cccc(Nc2nccc(NCc3cccc(C(F)(F)F)c3)n2)c1	43*	-1	>16
c1ccc(Nc2ccnc(-c3csc4ccccc34)n2)cc1	-7	-17	·
Cc1onc(-c2nc(Nc3ccc(-n4cnc(N5CCOCC5)n4)cc3)ncc2Cl)c1-c1cnn(C)c1	14	-22	·
CCCNc1nc(Nc2ccc(N3CCOCC3)cc2)nc2c1ncn2Cc1ccc(C(F)(F)F)cc1	40*	-2	i
Cc1nc(C)n(-c2ccc(Nc3nccc(-c4cccc(-n5nccn5)c4)n3)cc2)n1	39*	-15	>19
Cc1ncn(-c2ccc(Nc3ncc4cccc(-c5cnc6ccccc6c5)c4n3)cc2)n1	-8	10	·
COc1cc2nc(Nc3cnccn3)nc(NCc3nc4ccccc4[nH]3)c2cc1OC	7	8	·
O=C(CCl)Nc1ccc2nsnc2c1	·	2	·
COc1cc2nc(Nc3ccc(-n4ccnc4)cc3)nc(Nc3ccc(N4CCOCC4)cc3)c2cc1OC	17	-2	·
COc1cc(N2CCOCC2)ccc1Nc1cc(Nc2ccccc2-c2ncccn2)c(C(F)(F)F)cn1	7	9	·
CCN(CC)c1nc(NCc2ccccc2)nc(Nc2nccc3ccccc23)n1	15	2	·
Cc1ccc(-c2ncn(-c3ccc(Nc4ncc(F)c(-c5cnn(C)c5)n4)cc3)n2)cn1	18	-1	·
CCCNc1nc(Nc2cccc(N(C)C)c2)nc2cc(OC)c(OC)cc12	25	4	·
SMILES	ASK1 inh	ULK1 inh	TruHits interf
c1ccc(CNc2nc(Nc3ccc(N4CCOCC4)cc3)nc3c2ncn3C2CCCCC2)cc1	5	9	·
c1ccc(Nc2nc(Nc3ccc(N4CCOCC4)cc3)c3[nH]cnc3n2)nc1	8	7	·
CCN(CC)c1nc(Nc2ccccc2)nc(Nc2nc3ccccc3n2C)n1	-3	-9	·
c1ccc(N2CCN(c3nc(Nc4ccc(N5CCOCC5)cc4)c4ncn(C5CCCCC5)c4n3)CC2)nc1	44*	64*	>23
c1ccc(CN2CCC(Nc3nc(Nc4ccccc4)nc4c3ncn4-c3ccsc3)CC2)cc1	17	4	·
COc1ccc(CCNc2ncnc3c2nc(Nc2ccccn2)n3C(C)C)cc1	11	-2	·
Fc1ccc(-c2c(-c3ccnc(Nc4ccc(N5CCOCC5)cc4)c3)noc2NCc2ccccc2)cc1	37*	10	>19
CC(=O)Nc1ccc(Nc2cc(Nc3ccncc3)ncn2)cc1	-2	79*	·
CC(C)n1cnc2c(Nc3ccccc3)nc(Nc3cnccn3)nc21	3	23	·
